Compound activity deposited in PubChem BioAssay by The Scripps Research Institute Molecular Screening Center.
Compounds with a hit are over-represented: about 3.5% of the library has one in this group of screens.
FBW7 act: human FBW7 E3 ligase activation, primary screen | normalized activity (activation), % at 26.1 µM | 0.13% of 650,000 active | Q969H0 | AlphaScreen FBW7–phospho-cyclin E peptide binding, activator screen; in the data active means normalized activity above about 1.9%;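 further: purified mutant Fbw7 with reduced substrate affinity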
TEAD-YAP block: TEAD-YAP interaction inhibition; HEK-TIYL cells, TEAD-Gal4/YAP UAS-luciferase luminescence; inhibition, % at 9.12 µM; 1.4% of 640,000 active; AID 1259422; in the data active means inhibition above about 32%;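 further: 0% = median of test compound wells and 100% = reference inhibitor wells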
MITF inh: human MITF inhibition, primary screen; AlphaScreen MITF homodimerization, bead proximity signal; inhibition, % at 2.6 µM; 0.91% of 650,000 active; O75030; AID 1259374; in the data active means inhibition above about 50%;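 further: 0% = vehicle wells with protein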
GPR151 ag: human GPR151 activation. 1% of 650,000 active. activation, % at 11.2 µM. PathHunter beta-arrestin GPR151 cells, luminescence. AID 1508602. Q8TDV0; in the data active means activation above about 4.9%;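 further: 0% = median of compound wells and 100% = cells with positive control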
Target sequence (Q8TDV0 whole entry, looked up): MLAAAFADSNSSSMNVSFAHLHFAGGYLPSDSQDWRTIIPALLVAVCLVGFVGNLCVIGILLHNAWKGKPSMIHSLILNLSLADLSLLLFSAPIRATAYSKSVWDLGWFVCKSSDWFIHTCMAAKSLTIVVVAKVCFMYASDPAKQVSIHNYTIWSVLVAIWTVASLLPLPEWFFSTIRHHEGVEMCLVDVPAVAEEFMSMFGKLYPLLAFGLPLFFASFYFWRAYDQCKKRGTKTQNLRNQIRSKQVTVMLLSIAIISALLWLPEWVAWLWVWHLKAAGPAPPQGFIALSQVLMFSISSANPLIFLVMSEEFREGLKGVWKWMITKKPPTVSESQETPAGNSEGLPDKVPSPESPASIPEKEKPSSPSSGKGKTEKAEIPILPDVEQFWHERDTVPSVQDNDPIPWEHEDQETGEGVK
* marks the source's active call; other numbers are inactive results; ! = a repeat was not active.

SMILES	FBW7 act	TEAD-YAP block	MITF inh	GPR151 ag
O=C(O)c1ccc(NC(=O)c2ccc(Cl)cc2Cl)cc1	0	45*	-19	2
O=C(COc1ccccc1-c1ccccc1)N/N=C\c1ccc[nH]1	0	51*	6	0
COc1ccc(NC(=O)CSc2nc3ccccc3c(=O)n2CCCC(=O)NCCc2ccccc2)c(OC)c1	0	-5	6	0
N=C1/C(=C/c2cn(Cc3ccc4c(c3)OCO4)c3ccccc23)C(=O)N=C2SC=CN12	0	12	7	2
Cc1c(C(=O)N/N=C/c2ccc(O)cc2O)nnn1-c1nonc1N	-1	75*	33	2
O=S(=O)(c1ccc2ccccc2c1)N1CCN(Cc2ccccc2)CC1	0	4	21	2
Brc1cccc(/C=N/Nc2ncnc3nc[nH]c23)c1	0	57*	4	-2
COc1ccccc1N1CCN(C(=O)c2cc(Br)cc(Br)c2)CC1	0	58*	15	1
CCOc1ccccc1C(=O)Nc1ccccc1C(=O)OC	0	53*	-9	2
O=C(O)CCCC(=O)Nc1nc(-c2ccccc2)cs1	0	5	-13	-2
COc1ccc(CN2CCCC2)c(OC)c1	0	8	26	1
O=C(Nc1ccc(N2CCOCC2)cc1)c1cc([N+](=O)[O-])ccc1Cl	0	35*	-1	0
Cc1cc2nc(-c3ccc(N)cc3O)oc2cc1C	0	31	7	0
Cc1cccc(OCc2nnc(-c3ccc(Cl)cc3Cl)o2)c1	0	10	1	0
Cc1ccc2c(c1)nnn2C1CCN(CC(=O)NCc2ccccc2)CC1	0	3	18	1
CCOC(=O)CSc1nc2sc3c(c2c(=O)n1C1CCCCC1)CCN(C)C3	2.3*	15	4	-1
CC1(C)CC2CC(C)(CN2c2ccc(N3C(=O)C4C5C=CC(C5)C4C3=O)cc2[N+](=O)[O-])C1 (stereo not given)	0	1	9	1
CCc1c(C(=O)N/N=C/c2ccc(N(CC)CC)cc2O)nnn1-c1nonc1N	0	41*	9	-1
COc1cc2c(C(=O)N(C)c3ccccc3C)cn(CC(C)C)c(=O)c2cc1OC	2.2*	-17	-9	1
c1cnc2ccc(Nc3nccc(Nc4ccc(N5CCOCC5)cc4)n3)cc2c1	0	82*	24	5
COc1ccc(/C=C/c2nc3ccccc3[nH]2)cc1	0	88*	1	-6
COc1ccc(/C=C/C(=O)Nc2cc([N+](=O)[O-])ccc2F)cc1OC	0	3	8	0
CN1CCN(c2cc(-c3ccccn3)nc(-c3ccccn3)n2)CC1	-1	32	112*	2
COc1ccc(CN2CCC(N3CCCCC3)CC2)cc1OC	0	7	38	-1
COCCCNS(=O)(=O)c1ccc(OC)c(I)c1	0	-2	4	-1
SMILES	FBW7 act	TEAD-YAP block	MITF inh	GPR151 ag
O=C(N/N=C/c1cc(Cl)ccc1O)c1cncc(Br)c1	0	7	63*	0
Cc1[nH]c2ccc(C(=O)NN)cc2c1C	0	38*	-14	0
O=S(=O)(c1cccc(S(=O)(=O)N2CCc3ccccc32)c1)N1CCCC1	0	43*	28	-1
O=C(CNCc1ccco1)NC(c1ccccc1)c1ccccc1	0	4	22	2
Cc1cc(NC(=O)c2ccc3c(c2)OCCO3)no1	1	79*	8	-6
Fc1cc(-c2ccnc(Nc3ccc(-n4cnc(C(F)(F)F)n4)cc3)n2)cc(N2CCN(C3CC3)CC2)c1	0	9	13	-1
COc1cccc(C(=O)Nc2cc(-c3nc4ccccc4[nH]3)ccc2C)c1	0	-61	-12	0
COC(=O)c1ccc(/C=C/C(=O)c2ccc3c(c2)OCCO3)cc1	0	-53	-11	-1
COc1ccccc1CNc1ncccc1N1C(=O)CCC1=O	0	-1	5	0
Fc1ccc(-c2cnc3ccc(NCc4ccccn4)nn23)cc1	-1	51*	-6	0
CC1=C(C(=O)OCc2ccc3c(c2)OCO3)C(c2ccccc2)NC(=O)N1 (stereo not given)	0	51*	15	1
CCc1nc(SCC(=O)c2ccc(OC)c(C)c2)n[nH]1	0	-8	2	-1
Cc1cc(C)c(C(=O)Nc2ccc3c(c2)OCCO3)c(C)c1	0	-8	-3	0
CCOc1ccc2nc(N3CCN(S(=O)(=O)c4ccccc4)CC3)sc2c1	0	13	2	0
Cc1cc(-c2cnc(N3CCCC3)nc2C2CCCN(Cc3cccnc3)C2)on1 (stereo not given)	0	6	-6	0
Cn1c(NC(=O)c2cc([N+](=O)[O-])ccc2Cl)cc(=O)n(C)c1=O	0	-4	0	0
O=C(Nc1ccc(N2CCN(Cc3ccccc3)CC2)cc1)c1ccco1	1	-4	9	0
CC(C)Oc1ccc(C(=O)Nc2nnc(-c3ccccn3)o2)cc1	0	36*	7	-7
COC(=O)C1=CN(CC2CCCO2)C=C(C(=O)OC)C1c1cccc(O)c1 (stereo not given)	0	3	11	0
O=C(NCCn1ccc2ccccc21)NC1CC(=O)N(c2ccc(F)cc2)C1 (stereo not given)	1	9	3	1
CN(C)c1ccc(-c2cnc3ccc(NCc4ccccn4)nn23)cc1	0	9	-2	1
CC(C)C[C@H]1NC(=O)[C@@H]2C[C@H](NCc3cn(C)nc3-c3ccccc3)CN2C1=O	2.5*	0	-8	0
Cc1ccc(C)n1-c1ccc(Cl)cc1O	0	5	0	0
CC(C)c1ccc2oc(-c3cc(N)ccc3O)nc2c1	0	64*	11	-4
COc1ccc(CCNC(=O)c2sc3ncnc(N4CCN(c5ccccn5)CC4)c3c2C)cc1OC	0	70*	-5	0
SMILES	FBW7 act	TEAD-YAP block	MITF inh	GPR151 ag
OCC1CCCN1c1nc(Nc2ccccc2)c2ncn(-c3ccsc3)c2n1 (stereo not given)	0	36*	3	-1
CC(CCc1ccccc1)NC(=O)c1cnccn1 (stereo not given)	0	-43	-2	-1
O=C(NCCc1ccc(O)cc1)c1ccnc(N2CCN(c3ccccn3)CC2)c1	0	45*	-7	-1
COc1cc(Nc2nc3c(NCCO)ncnc3n2C(C)C)cc(OC)c1OC	0	-20	20	1
Cc1nc2c(C(=O)NCCc3ccccc3)c[nH]n2c(=O)c1Cl	0	0	15	-1
N#Cc1ccc(-c2cnc3ccc(NCCc4cccnc4)nn23)cc1	0	34*	15	-1
C=CCn1c(SCC(=O)Nc2cccc(C)c2)nnc1-c1ccccc1O	0	13	6	1
O=C(CCl)N=c1sccn1Cc1ccccc1Cl	0	39*	11	-2
